The values below come from PubChem BioAssay (NCI).

About 83,000 compounds went through this panel and 20% of them were active in at least one assay; those are over-represented in the sample as a whole.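 Treatment: one concentration, 48 hours, 96-well format. Scoring: percent growth, with anything below 10 considered active.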 Values without a mark were called inactive. The source made the active and inactive calls.

Holding throughout (assay): NCI-60 one-dose screen, 48 h (100 = growth as untreated, 0 = no growth, -100 = all killed)
Conditions in all cases: 10 µM unless noted

Experiment [1] relates to NCI-H226 lung.
Experiment [2] deals with NCI-H322M lung.
The test system of experiment [3] is HOP-62 NSCLC.
Experiment [4] relates to NCI-H460 lung.
Experiment [5] deals with HOP-92 NSCLC.
The subject of experiment [6] is NCI-H522 lung.
For experiment [7], the system named is A549/ATCC NSCLC.
Experiment [8] concerns 786-0 renal.
In experiment [9] the test system is COLO 205 colon.

`C/C=C/C1OC23CCCCC2C(C#N)(C(=N)O3)C1(C#N)C#N` (stereo not given): the growth was 103% in [1]; 102% in experiment [2]; 103% in [3]; 101% in experiment [4]; 117% in experiment [5]; 74.1% in [6]. Besides, the growth was 104% in [7], 105% in experiment [8] and 91.6% in experiment [9].
Turning to `CCN(CC)CCCNCc1cc(-c2ccccc2)nc2ccccc12`, the growth in [1] is 86.5%; in experiment [2], 102%; in experiment [3], 44.2%; in [4] it was 105%; in [5], 49.5%; in experiment [6], 74.7%. Moreover, the growth in [7] is 87.9%; in experiment [8], 76.1%; in experiment [9], 117%.
For `COc1cc(C)cc2oc3oc(=N)c(C(=O)c4ccccc4)cc3c(=O)c12`, the growth is 103% in experiment [1]; 98% in [2]; 106% in [3]; 105% in experiment [4]; 94.9% in experiment [5]; 96.8% in experiment [6]. Further, the growth in [7] is 109%; in experiment [8] it was 106%; in experiment [9], 124%.
As for `Cc1ccc(S(=O)(=O)Oc2ccc(Br)cc2Br)cc1`, the growth is 85.5% in experiment [1]; 91.2% in experiment [2]; 76.6% in [3]; 97.2% in [4]; 82.3% in [5]; 82.1% in experiment [6]. Besides, the results for the growth in experiment [7], in experiment [8] and in experiment [9] were 64%, 86.6% and 63.9%, respectively.
For `CCCCCCNC(=O)Nc1ncnc2c1ncn2-c1ccccc1`, the growth in [1] is 93.8%; in [2], 94.9%; in [3] it was 77.6%; in experiment [4], 102%; in experiment [5], 89.3%; in experiment [6] it was 82.5%. Besides, the growth in experiment [7] is 88%; in experiment [8] it was 85.5%; in experiment [9], 88.8%.
For the compound `CCOC(CNC(=O)c1cccc([N+](=O)[O-])c1)OCC`, the growth in experiment [1] is 89.8%; in [2] it was 109%; in [3], 108%; in experiment [4], 101%; in [5], 96.7%; in experiment [6], 64.2%. Further, the growth in [7] is 83.7%; in experiment [8], 101%; in experiment [9], 108%.
In the case of `C[n+]1c2ccccc2nc2c(N)cc(N)cc21`, the growth in experiment [1] was 37.2%; in [2] it was 71.2%; in experiment [3], 56.6%; in experiment [5], 84.2%; in experiment [6], 52.2%; in experiment [7] it was 82%. The growth in experiment [8] is 62.2%; in [9], 49.8%.
For `CCCCNC(=O)NS(=O)(=O)Cc1ccccc1`, the growth was 107% in experiment [1]; 118% in experiment [2]; 107% in [3]; 111% in experiment [4]; 94.4% in [5]; 102% in experiment [6]. The growth was 101% in experiment [7], 99% in experiment [8] and 118% in experiment [9].
For `CS(=O)(=O)c1cccnn1`, the growth was 97.4% in experiment [1]; 99.7% in experiment [2]; 103% in experiment [3]; 101% in [4]; 75.5% in experiment [5]; 104% in experiment [7]. Also, the growth in experiment [8] was 97.2%; in experiment [9], 131%.
Turning to `CCOc1cc(/C=N\NC(=O)N/N=C/c2ccc(O)c(OCC)c2)ccc1O`, the growth in experiment [1] is 55.5%; in experiment [2], 50.7%; in experiment [3], 38.9%; in [5] it was 80.7%; in [6], -18.6% (active); in [7] it was 59.4%. Also, the growth in experiment [8] is 28.6%; in experiment [9], 42.7%.
Take `CC(C)C1=NOC(=O)C1=Cc1cn(-c2ccco2)nc1-c1ccccc1`: the growth is 102% in experiment [1]; 102% in [2]; 79.1% in [3]; 93.8% in [4]; 94.1% in [5]; 84.8% in experiment [6]. Further, the growth in experiment [7] was 99.2%; in experiment [8], 89.1%; in experiment [9] it was 103%.
For the compound `O=C1/C(=C\c2cccn2Cc2ccccc2)c2ccccc2N1c1c(Cl)cccc1Cl`, the growth in experiment [1] was 53.1%; in experiment [2], 54.8%; in experiment [5] it was 1.73% (active); in experiment [6], 88.9%; in experiment [7], 53.1%; in experiment [8], 89%. Further, the growth in experiment [9] was -6.31% (active).
In the case of `Nc1cc(N)c(N=Nc2ccc(S(=O)(=O)O)cc2)cc1N=Nc1ccc(-c2ccc(N=Nc3ccc(O)c(C(=O)O)c3)cc2)cc1`, the growth was 92.2% in experiment [1]; 101% in [2]; 98.8% in experiment [3]; 105% in experiment [4]; 108% in [5]; 98.2% in [6]. Also, the results for the growth in [7], in experiment [8] and in experiment [9] were 101%, 105% and 109%, respectively.
`COc1ccc(-c2cc(-c3ccc(OC)c(OC)c3)nc(SCCCCCC(=O)NO)n2)cc1`: the growth in [1] is 95.2%; in experiment [2] it was 70.6%; in experiment [4], 62.3%; in experiment [5], 27.6%; in experiment [6] it was 6.61% (active); in experiment [7] it was 85.7%. Further, the growth is 94.1% in [8] and 36.8% in [9].
Turning to `O=C1/C(=C/c2ccc(OCc3ccccc3)cc2)Oc2cc(OCCN3CCCCC3)ccc21`, the growth in experiment [1] is 89.6%; in [2] it was 97.9%; in [3] it was 95.7%; in experiment [4], 70.3%; in experiment [5] it was 70.9%; in [6] it was 87.5%. Also, the growth in experiment [7] is 80.1%; in experiment [8] it was 69%; in experiment [9], 105%.
`COc1ccc2c(c1)C(C)Cc1c(Cl)nc(C)nc1N2C` (stereo not given): the growth in experiment [1] was 38.6%; in experiment [2], 58.8%; in experiment [3], 29.4%; in experiment [4], 12.3%; in [5] it was 41.7%; in [6], -17% (active). In addition, the growth in experiment [7] is 21.8%; in experiment [8], 38.2%; in experiment [9], -20.9% (active).
For `c1ccc2c(c1)CN(CCCN1CCOCC1)C2`, the growth in [1] is 96.2%; in [2] it was 99.7%; in experiment [3], 103%; in [4], 103%; in experiment [5], 126%; in experiment [6] it was 98.3%. The growth in experiment [7] is 96.8%; in experiment [8], 102%; in experiment [9] it was 108%.
For the compound `Nc1cc(NN=C(c2ccc(O)cc2)c2ccc(O)cc2)c([N+](=O)[O-])cc1[N+](=O)[O-]`, the growth is 61.8% in experiment [1]; 110% in [2]; -10.2% (active) in experiment [3]; -60.1% (active) in experiment [4]; 60.5% in experiment [5]; -82% (active) in experiment [6]. Also, the growth in [7] was -49.6% (active); in [8], -93.9% (active); in experiment [9], -52.8% (active).
For the compound `Clc1ccc2nc(-c3ccc(-c4ccc(/C=N/NC5=NCCN5)cc4)s3)cn2c1`, the growth in [1] was 94.9%; in experiment [2] it was 98.3%; in experiment [3], 98.6%; in experiment [4], 100%; in [5], 76.5%; in [6], 106%. In addition, the growth was 99.9% in experiment [7], 95.5% in experiment [8] and 107% in experiment [9].
`O=C(CSc1nc2ccc([N+](=O)[O-])cc2[nH]1)Nc1cccc(Cl)c1`: the growth in experiment [1] is 12.9%; in [2], 62.4%; in [3], 35%; in experiment [4] it was 25.3%; in experiment [5], -27.9% (active); in experiment [6], 4.64% (active). Besides, the values for the growth in [7], in experiment [8] and in [9] were 28.9%, 28.6% and 26.4%, respectively.
As to `CCN=C1C=CC(=C(c2ccc(N(CC)CC)cc2)c2ccc(N(CC)CC)cc2)c2ccccc21`, the growth in experiment [1] was -58.3% (active); in [2], -38.9% (active); in experiment [3], -71.8% (active); in experiment [4], -72% (active); in experiment [5], -72.8% (active); in experiment [6] it was -65.5% (active). Besides, the growth in experiment [7] was -59.8% (active); in experiment [8], -64.3% (active); in experiment [9], -90.7% (active).
Take `CCCCC(CCCCCC(CCCC)C1NC(C)Cc2cc(OC)c(OC)cc21)C1NC(C)Cc2cc(OC)c(OC)cc21` (stereo not given): the growth in experiment [1] was -77.8% (active); in experiment [2], -39.4% (active); in [3], -97.2% (active); in experiment [4], -73.8% (active); in experiment [5], -57.8% (active); in experiment [6] it was -87.7% (active). The growth in experiment [7] is -80.9% (active); in [8] it was -98.4% (active); in [9] it was -96.9% (active).
Take `N#Cc1c(Cl)nc(SCC2CO2)nc1-c1ccccc1` (stereo not given): the growth in experiment [1] is 114%; in experiment [2], 105%; in experiment [3] it was 92.8%; in experiment [4] it was 101%; in experiment [5], 89.8%; in experiment [6], 101%. Also, the growth is 124% in experiment [7], 99.5% in experiment [8] and 131% in experiment [9].
As for `COc1ccc(C2CC(c3ccc4ccccc4c3)=NN2c2nc(O)c(C3=c4cc(OC)ccc4=NC3=O)s2)cc1` (stereo not given), the growth is -70.6% (active) in [1]; -17% (active) in [2]; -60.7% (active) in experiment [3]; -39.8% (active) in [4]; -67.7% (active) in experiment [5]; -74.1% (active) in experiment [6]. Besides, the growth in experiment [7] is -72.4% (active); in experiment [8], -73.3% (active); in experiment [9] it was -73.3% (active).
